Laboratory results as given in the supplement of paper PMC11732987, “Enantioselective OTUD7B fragment discovery through chemoproteomics screening and high-throughput optimisation” (Communications Chemistry, 2025).

Key:
Experiment in all cases: log2 ratio of Biotin-Ahx-Ub-VS probe labelling (fragment/DMSO); higher = less target engagement (more negative = stronger competition), active = hit call of the paper (q ≤ 0.05, log2 ratio ≤ -1)
Settings in all cases: compound concentration: 200 uM; treatment time: 3 h
USP19 = target: T1, USP19 (UniProt O94966)
T1 sequence (whole entry): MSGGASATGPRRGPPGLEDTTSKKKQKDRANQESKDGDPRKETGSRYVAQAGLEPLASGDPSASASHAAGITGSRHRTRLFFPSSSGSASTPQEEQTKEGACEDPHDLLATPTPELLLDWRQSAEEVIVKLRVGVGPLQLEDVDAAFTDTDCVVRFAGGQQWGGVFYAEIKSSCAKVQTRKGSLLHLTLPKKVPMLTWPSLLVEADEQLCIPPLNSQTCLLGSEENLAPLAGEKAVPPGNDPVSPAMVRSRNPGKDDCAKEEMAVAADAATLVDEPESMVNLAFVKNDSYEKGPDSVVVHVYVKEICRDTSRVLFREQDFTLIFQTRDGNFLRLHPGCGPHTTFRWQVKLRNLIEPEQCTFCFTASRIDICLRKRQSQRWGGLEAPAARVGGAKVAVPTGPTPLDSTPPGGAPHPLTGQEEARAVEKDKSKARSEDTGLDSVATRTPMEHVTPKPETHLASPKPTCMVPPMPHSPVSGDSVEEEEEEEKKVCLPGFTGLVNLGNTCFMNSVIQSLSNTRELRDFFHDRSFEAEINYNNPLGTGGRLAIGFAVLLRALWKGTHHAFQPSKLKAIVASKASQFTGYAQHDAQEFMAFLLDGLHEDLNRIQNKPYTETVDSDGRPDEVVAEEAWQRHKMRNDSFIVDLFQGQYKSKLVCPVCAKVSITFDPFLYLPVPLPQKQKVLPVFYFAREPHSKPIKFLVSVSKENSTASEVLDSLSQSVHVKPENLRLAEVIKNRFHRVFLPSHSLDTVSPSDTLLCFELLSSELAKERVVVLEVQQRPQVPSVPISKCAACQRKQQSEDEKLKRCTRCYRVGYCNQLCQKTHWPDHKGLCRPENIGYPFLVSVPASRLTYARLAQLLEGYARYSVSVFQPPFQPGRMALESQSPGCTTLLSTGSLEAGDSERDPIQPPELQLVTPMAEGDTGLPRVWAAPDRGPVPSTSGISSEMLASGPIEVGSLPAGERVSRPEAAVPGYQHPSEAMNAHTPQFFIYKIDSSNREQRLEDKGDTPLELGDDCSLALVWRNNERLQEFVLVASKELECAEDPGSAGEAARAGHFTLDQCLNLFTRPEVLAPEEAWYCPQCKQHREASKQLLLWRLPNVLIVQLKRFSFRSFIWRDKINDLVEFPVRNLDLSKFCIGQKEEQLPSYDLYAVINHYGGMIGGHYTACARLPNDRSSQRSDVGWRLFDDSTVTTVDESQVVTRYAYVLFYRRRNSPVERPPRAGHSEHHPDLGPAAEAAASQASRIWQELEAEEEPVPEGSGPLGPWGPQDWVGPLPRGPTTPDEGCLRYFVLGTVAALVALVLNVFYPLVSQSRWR
Summary of the method: (§1)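 Each value is an average log2 ratio of fragment to vehicle, tested by unpaired t-test. The underlying Spectronaut label-free quantities were global-median-normalised, and only proteins with ≥2 unique peptides were included. Triplicate HEK293T lysate samples (495 µg) were exposed to fragment at 200 µM or vehicle for 3 h, then to Biotin-Ahx-Ub-VS at 0.5 µM final for 1 h, before NeutrAvidin enrichment of labelled DUBs, LysC and trypsin digestion, and diaPASEF LC-MS/MS.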

USP24 = USP24 (UniProt Q9UPU5)
Summary of the method: as §1

USP25 = target: T2, USP25 (UniProt Q9UHP3)
T2 sequence (whole entry): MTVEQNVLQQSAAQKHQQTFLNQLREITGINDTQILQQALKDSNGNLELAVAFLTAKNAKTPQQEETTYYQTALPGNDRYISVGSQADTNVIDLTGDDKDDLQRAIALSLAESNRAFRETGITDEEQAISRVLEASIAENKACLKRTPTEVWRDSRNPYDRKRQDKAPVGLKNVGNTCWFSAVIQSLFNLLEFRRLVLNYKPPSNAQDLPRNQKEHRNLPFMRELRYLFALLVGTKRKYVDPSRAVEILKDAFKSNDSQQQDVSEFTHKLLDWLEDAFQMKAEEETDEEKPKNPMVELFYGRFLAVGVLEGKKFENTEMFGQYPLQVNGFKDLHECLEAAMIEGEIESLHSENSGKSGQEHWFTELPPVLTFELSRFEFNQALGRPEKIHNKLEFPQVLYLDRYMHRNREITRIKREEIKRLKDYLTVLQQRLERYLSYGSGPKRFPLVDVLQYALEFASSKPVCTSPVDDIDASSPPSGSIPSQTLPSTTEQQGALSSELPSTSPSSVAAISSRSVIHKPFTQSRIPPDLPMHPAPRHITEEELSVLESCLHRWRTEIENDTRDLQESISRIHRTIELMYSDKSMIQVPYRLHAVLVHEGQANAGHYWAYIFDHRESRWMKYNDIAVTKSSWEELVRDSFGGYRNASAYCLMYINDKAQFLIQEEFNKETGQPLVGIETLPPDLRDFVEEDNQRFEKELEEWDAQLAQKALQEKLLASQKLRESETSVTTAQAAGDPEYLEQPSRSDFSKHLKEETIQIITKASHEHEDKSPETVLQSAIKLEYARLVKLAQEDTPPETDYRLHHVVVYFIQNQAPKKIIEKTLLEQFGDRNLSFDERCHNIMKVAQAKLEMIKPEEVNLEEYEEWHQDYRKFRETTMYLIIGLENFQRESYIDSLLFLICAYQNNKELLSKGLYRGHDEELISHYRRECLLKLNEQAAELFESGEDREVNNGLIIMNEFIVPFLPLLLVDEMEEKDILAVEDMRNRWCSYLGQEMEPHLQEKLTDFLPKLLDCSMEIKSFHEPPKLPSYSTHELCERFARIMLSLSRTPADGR
Summary of the method: as §1

USP28 = target: T3, USP28 (UniProt Q96RU2)
T3 sequence (whole entry): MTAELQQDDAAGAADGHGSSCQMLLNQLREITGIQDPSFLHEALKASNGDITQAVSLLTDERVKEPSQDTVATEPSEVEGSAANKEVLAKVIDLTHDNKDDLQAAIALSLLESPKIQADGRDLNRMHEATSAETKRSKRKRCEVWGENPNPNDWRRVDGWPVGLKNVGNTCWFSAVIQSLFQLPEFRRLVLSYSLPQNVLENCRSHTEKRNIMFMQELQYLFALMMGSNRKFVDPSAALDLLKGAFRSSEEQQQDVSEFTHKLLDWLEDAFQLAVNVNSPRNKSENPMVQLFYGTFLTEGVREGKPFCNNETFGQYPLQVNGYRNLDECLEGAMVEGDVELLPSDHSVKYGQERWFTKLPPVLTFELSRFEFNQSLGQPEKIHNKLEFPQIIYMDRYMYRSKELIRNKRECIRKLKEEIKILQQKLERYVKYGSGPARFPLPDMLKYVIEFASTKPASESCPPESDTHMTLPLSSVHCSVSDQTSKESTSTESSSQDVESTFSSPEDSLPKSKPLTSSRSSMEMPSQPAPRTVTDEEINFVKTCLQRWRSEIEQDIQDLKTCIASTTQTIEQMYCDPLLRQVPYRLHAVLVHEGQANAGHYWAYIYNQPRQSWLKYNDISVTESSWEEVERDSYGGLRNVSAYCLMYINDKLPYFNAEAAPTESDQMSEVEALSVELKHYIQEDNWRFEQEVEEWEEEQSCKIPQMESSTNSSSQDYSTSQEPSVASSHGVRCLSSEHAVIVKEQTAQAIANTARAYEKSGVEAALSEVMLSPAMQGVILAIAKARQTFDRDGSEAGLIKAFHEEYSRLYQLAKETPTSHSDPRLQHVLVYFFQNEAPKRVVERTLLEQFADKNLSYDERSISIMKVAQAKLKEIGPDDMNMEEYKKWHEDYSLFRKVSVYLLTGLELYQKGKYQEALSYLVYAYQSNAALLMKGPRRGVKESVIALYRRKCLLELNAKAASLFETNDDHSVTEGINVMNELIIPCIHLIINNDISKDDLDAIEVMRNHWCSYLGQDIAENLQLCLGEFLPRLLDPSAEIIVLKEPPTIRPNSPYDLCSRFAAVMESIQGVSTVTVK
Summary of the method: as §1

Measured: log2 ratio of Biotin-Ahx-Ub-VS probe labelling

Chain of USP24 (Q9UPU5 whole entry): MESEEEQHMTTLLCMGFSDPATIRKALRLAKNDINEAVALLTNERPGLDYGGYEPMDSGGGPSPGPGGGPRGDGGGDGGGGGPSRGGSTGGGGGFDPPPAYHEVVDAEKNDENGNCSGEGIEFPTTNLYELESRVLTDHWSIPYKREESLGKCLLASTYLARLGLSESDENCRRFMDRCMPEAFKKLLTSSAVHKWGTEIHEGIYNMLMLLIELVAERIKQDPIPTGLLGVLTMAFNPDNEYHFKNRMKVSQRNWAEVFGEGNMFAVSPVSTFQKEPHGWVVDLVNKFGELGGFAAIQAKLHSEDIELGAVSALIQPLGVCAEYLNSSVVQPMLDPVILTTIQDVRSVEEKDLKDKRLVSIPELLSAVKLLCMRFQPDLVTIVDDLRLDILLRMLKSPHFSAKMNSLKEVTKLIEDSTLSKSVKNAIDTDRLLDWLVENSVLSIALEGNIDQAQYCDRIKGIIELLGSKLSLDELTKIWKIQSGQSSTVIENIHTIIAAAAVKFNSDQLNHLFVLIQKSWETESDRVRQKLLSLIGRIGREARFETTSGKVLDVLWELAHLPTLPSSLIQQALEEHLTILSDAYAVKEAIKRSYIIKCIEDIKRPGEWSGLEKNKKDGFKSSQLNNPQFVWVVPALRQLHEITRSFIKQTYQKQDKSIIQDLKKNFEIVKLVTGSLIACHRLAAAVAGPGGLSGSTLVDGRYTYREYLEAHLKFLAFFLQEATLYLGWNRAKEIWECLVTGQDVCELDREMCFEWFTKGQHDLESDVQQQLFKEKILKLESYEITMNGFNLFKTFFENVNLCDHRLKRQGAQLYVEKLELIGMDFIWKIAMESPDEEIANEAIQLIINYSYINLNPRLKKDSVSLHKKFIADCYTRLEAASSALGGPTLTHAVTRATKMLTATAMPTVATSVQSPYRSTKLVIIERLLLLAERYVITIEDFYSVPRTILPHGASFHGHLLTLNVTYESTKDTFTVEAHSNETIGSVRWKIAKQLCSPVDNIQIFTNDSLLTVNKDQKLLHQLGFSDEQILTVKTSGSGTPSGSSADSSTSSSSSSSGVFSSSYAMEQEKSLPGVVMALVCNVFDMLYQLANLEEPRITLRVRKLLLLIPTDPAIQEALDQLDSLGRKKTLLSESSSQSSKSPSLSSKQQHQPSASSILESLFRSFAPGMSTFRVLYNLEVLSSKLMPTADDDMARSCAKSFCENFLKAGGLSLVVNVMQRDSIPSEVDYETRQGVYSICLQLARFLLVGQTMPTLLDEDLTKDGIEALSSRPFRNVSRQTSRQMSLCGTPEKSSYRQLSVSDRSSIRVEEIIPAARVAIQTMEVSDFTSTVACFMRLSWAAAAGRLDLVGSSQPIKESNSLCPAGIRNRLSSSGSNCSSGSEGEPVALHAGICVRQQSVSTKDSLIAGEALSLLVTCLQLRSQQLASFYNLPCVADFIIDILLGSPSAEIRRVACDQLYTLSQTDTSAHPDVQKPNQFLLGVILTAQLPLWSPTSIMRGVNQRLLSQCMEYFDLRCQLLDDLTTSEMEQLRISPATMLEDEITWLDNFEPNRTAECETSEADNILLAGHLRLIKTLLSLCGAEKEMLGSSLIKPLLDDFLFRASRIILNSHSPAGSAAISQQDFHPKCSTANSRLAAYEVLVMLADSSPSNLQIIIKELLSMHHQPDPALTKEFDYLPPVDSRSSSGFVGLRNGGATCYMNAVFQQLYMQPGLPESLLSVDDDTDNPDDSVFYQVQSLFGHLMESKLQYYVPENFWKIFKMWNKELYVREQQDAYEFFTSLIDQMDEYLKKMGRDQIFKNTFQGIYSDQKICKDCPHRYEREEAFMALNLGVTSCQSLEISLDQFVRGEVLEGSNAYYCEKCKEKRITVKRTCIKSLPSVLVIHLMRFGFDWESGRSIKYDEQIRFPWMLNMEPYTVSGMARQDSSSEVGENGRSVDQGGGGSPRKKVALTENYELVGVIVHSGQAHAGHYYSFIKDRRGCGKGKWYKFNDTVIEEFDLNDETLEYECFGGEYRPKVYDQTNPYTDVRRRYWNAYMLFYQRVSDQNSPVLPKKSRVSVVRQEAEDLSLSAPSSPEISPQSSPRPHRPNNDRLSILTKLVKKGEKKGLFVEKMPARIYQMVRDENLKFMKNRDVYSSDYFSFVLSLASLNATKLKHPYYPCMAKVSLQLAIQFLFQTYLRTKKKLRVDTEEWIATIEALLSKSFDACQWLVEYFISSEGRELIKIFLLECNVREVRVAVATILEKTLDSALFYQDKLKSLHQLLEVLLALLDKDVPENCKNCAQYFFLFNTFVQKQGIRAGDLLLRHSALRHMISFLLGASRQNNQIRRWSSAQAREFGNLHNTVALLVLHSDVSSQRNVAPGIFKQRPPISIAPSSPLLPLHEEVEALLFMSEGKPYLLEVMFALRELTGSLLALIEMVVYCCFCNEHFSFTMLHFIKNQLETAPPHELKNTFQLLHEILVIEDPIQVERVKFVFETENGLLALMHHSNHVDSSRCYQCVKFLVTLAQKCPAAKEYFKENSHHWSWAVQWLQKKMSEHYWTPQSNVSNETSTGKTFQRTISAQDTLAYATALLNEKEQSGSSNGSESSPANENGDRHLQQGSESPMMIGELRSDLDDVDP

CC(NC(=O)CCl)c1cccc(Cl)c1 (centres undefined)
inactive: USP19 -0.35 | USP24 -0.342 | USP25 -0.639 | USP28 -0.845
